CD11b adhes inh = blocks human CD11b/CD18 adhesion to fibrinogen; P05107+P11215; K562 CD11b/CD18 adhesion to fibrinogen, ATPlite luminescence; Mn2+ added to activate the integrin; inhibition, % at 10 µM; hit rate 0.54% among 93,000;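 active means primary inhibition of 50% or more at 10 µM, then 40% or more on retest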
hDAT+cocaine = changed human dopamine transporter uptake under cocaine IC80; Q01959; LLC-PK1 hDAT cells, [14C]-dopamine uptake with cocaine IC80; actives deviate in either direction; B-score at 10 µM; hit rate 1.3% among 110,000;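 active means Z score or B-score, a plate-position-corrected score, falls beyond the plate's 99.7% confidence bounds, in either direction; inactive means both scores lie inside the 99.7% bounds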
FAK inh = FAK (human) kinase inhibition; Q05397; biochemical FAK kinase activity assay; inhibition, %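 (tested at 7 µM)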; hit rate 0.84% among 97,000
Target sequence (Q05397 whole entry, looked up): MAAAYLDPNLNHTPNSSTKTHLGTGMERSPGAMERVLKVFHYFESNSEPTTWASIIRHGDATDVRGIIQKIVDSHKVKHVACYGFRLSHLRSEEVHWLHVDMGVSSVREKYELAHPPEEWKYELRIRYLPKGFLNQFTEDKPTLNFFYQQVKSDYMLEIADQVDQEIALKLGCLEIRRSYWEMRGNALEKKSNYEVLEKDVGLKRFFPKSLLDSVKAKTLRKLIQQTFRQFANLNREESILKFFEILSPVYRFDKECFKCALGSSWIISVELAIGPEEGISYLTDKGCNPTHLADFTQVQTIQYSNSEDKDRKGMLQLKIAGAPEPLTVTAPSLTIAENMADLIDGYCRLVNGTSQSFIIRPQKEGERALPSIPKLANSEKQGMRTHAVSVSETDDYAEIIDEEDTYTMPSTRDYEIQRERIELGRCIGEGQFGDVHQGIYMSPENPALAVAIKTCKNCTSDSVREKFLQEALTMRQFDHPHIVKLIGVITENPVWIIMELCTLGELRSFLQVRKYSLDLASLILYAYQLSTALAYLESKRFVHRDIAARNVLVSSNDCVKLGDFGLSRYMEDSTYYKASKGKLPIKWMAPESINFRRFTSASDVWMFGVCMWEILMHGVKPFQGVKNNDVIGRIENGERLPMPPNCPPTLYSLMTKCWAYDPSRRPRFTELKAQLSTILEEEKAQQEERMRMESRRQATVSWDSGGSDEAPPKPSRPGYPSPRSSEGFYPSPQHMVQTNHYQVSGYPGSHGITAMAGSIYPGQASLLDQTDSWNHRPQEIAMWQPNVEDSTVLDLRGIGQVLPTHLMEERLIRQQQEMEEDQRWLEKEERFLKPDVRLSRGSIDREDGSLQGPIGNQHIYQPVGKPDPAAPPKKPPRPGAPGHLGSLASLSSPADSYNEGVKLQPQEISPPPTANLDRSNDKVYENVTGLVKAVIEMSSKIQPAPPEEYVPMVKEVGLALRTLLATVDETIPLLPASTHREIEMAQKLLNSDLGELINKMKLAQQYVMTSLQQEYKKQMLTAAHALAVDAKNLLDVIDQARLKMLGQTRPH
Pyk2 oligo antag = Pyk2 (human) oligomerization antagonism. hit rate 0.83% among 99,000. AID 1347419. Q293 cells, Pyk2 FERM NanoBiT luminescence; hits give low values. z-score (the deposit names both 25 µM and 10 µM). Q14289;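 active means Z-score of -3 or lower, scaled per plate to the spread of control and sample wells; inactive means z-score above -3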;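 further: negative z-score means lost luminescence so less FERM oligomerization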
D1 mod = allosterically modulates the human D1 dopamine receptor; P21728; HEK293 D1, CRE-luciferase, dopamine EC30 potentiation; actives deviate in either direction; B-score at 10 µM; hit rate 5.9% among 58,000;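 active means luminescence count or its row- and column-corrected plate score outside the 99.7% band of the plate's sample wells, on either side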
Mac1 fbg enh = CD11b/CD18-fibrinogen binding enhancement | P05107+P11215 | K562 CD11b/CD18 adhesion to fibrinogen, ATPlite luminescence | activation, % at 10 µM | hit rate 0.07% among 93,000 | AID 1499;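 active means 10 µM primary screen giving 50% or more activity, confirmed by 40% or more on retest at that dose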
FAK inh conf = FAK (human) inhibition confirmed; AID 794; inhibition, % at 7 µM; hit rate 28% among 750; FAK kinase biochemical inhibition assay; shares compounds with FAK inh
Hits are given with their value. The sample as a whole holds a higher share of hits than the screen did. Unless noted, no stated cut-off is given here; in the data, active means inhibition above about 19%; inactive means the rest.

How did O=[N+]([O-])c1ccc(N/N=C\c2cccn2-c2ccccc2)nc1 do in these assays?
FAK inh: 30.4; Pyk2 oligo antag: inactive; FAK inh conf: inactive

What do the screens show for `CCOC(=O)CN1C(=O)CN(c2ccc(C)cc2)C1=O`?
CD11b adhes inh: inactive; Mac1 fbg enh: inactive

How did Cc1c(N/N=C(\C#N)C(=O)c2ccccc2)c(=O)n(-c2ccccc2)n1C do in these assays?
CD11b adhes inh: inactive; Mac1 fbg enh: inactive

How did CCOc1cc(/C=C2/NC(=S)NC2=O)ccc1OCc1ccc([N+](=O)[O-])cc1 do in these assays?
CD11b adhes inh: inactive; hDAT+cocaine: inactive; FAK inh: 41.0; Pyk2 oligo antag: inactive; Mac1 fbg enh: inactive; FAK inh conf: 22.4

What do the screens show for `CCOC(=O)c1sc(NC(=O)CSc2nc3c(c(=O)n2-c2ccc(C)cc2)SCC3)c(C(=O)OCC)c1C`?
hDAT+cocaine: inactive

Results for COc1ccc(-c2nc3ccc(N4CCCC4)cc3c(=O)[nH]2)cc1OC ?
CD11b adhes inh: inactive; FAK inh: 28; Pyk2 oligo antag: inactive; Mac1 fbg enh: inactive; FAK inh conf: inactive

What do the screens show for `Cc1cc(C)cc(Oc2ccccc2C=O)c1`?
CD11b adhes inh: inactive; hDAT+cocaine: inactive; FAK inh: inactive; Pyk2 oligo antag: inactive; Mac1 fbg enh: inactive

What do the screens show for `COc1ccc2c3c(cccc13)N(C)N=C2C`?
CD11b adhes inh: inactive; FAK inh: 33.6; Pyk2 oligo antag: inactive; Mac1 fbg enh: inactive; FAK inh conf: inactive

Results for Cc1ccc(S(=O)(=O)NCCOCCNS(=O)(=O)c2ccc(C)cc2)cc1 ?
CD11b adhes inh: inactive; hDAT+cocaine: inactive; FAK inh: inactive; Pyk2 oligo antag: inactive; D1 mod: inactive; Mac1 fbg enh: inactive

What do the screens show for `O=C(Cn1c2ccccc2c(=O)c2ccccc21)N/N=C/c1cc([N+](=O)[O-])ccc1N1CCCCCC1`?
CD11b adhes inh: inactive; hDAT+cocaine: inactive; FAK inh: 69.3; Pyk2 oligo antag: inactive; Mac1 fbg enh: 107.4; FAK inh conf: 79.6

What do the screens show for `Nc1ccc2nc(CN3CCOCC3)[nH]c2c1`?
CD11b adhes inh: inactive; FAK inh: inactive; Pyk2 oligo antag: inactive; Mac1 fbg enh: inactive

Results for COc1ccc(C(=O)Nc2ccc(N3CCCC3)cc2)cc1 ?
CD11b adhes inh: inactive; hDAT+cocaine: inactive; FAK inh: 32.0; Pyk2 oligo antag: inactive; Mac1 fbg enh: inactive; FAK inh conf: inactive

How did Cc1c(CN(C)C)c2c(n1C)C(=O)c1ccc(Br)cc1-2 do in these assays?
CD11b adhes inh: inactive; hDAT+cocaine: inactive; FAK inh: inactive; Pyk2 oligo antag: inactive; Mac1 fbg enh: inactive

Results for O=S(=O)(c1cccs1)N1CN(CC2CCCO2)c2nc3ccccc3nc21 (configuration not stated) ?
CD11b adhes inh: inactive; hDAT+cocaine: inactive; FAK inh: inactive; Pyk2 oligo antag: inactive; Mac1 fbg enh: inactive

What do the screens show for `Oc1ccc(N=Cc2ccc(-c3cccs3)s2)cc1`?
CD11b adhes inh: inactive; hDAT+cocaine: inactive; FAK inh: 42.6; Pyk2 oligo antag: inactive; D1 mod: inactive; Mac1 fbg enh: inactive; FAK inh conf: inactive

What do the screens show for `CCOC(=O)CSc1nc(C2CC2)nc2ccccc12`?
CD11b adhes inh: inactive; hDAT+cocaine: inactive; FAK inh: 67; Pyk2 oligo antag: inactive; D1 mod: inactive; Mac1 fbg enh: inactive; FAK inh conf: 65

Results for CCCC(C)C1C(C#N)=C(N)Oc2cc(C)oc(=O)c21 (configuration not stated) ?
FAK inh: inactive; D1 mod: inactive

What do the screens show for `CC1(C)Cc2c(C#N)c(N3CCN(C(=O)c4ccco4)CC3)nc(-c3ccco3)c2CS1`?
hDAT+cocaine: inactive; FAK inh: inactive; Pyk2 oligo antag: inactive

How did COc1cc(/C=C(\C#N)c2nc3ccccc3[nH]2)c([N+](=O)[O-])cc1OCc1ccccc1 do in these assays?
CD11b adhes inh: inactive; hDAT+cocaine: inactive; FAK inh: inactive; Pyk2 oligo antag: inactive; Mac1 fbg enh: inactive

Results for CCCOC(=O)C1=C(C)NC2=C(C(=O)CCC2)C1c1cccc(OC)c1OC (configuration not stated) ?
CD11b adhes inh: inactive; hDAT+cocaine: inactive; FAK inh: inactive; Pyk2 oligo antag: inactive; D1 mod: inactive; Mac1 fbg enh: inactive

How did c1coc(CNc2nc3ccccc3n2CCN2CCOCC2)c1 do in these assays?
CD11b adhes inh: inactive; hDAT+cocaine: inactive; FAK inh: inactive; Pyk2 oligo antag: inactive; D1 mod: inactive; Mac1 fbg enh: inactive

What do the screens show for `Cc1ccc(C(=O)N2c3ccc(F)cc3CCC2C)o1` (configuration not stated)?
CD11b adhes inh: inactive; hDAT+cocaine: inactive; FAK inh: inactive; Pyk2 oligo antag: inactive; D1 mod: inactive; Mac1 fbg enh: inactive

How did CCOC(=O)CSc1nc(C(C)C)nc2ccccc12 do in these assays?
CD11b adhes inh: inactive; hDAT+cocaine: inactive; FAK inh: 37; Pyk2 oligo antag: inactive; Mac1 fbg enh: inactive; FAK inh conf: 24

What do the screens show for `Cn1nnnc1SCC(=O)Nc1ccccn1`?
CD11b adhes inh: inactive; hDAT+cocaine: inactive; FAK inh: inactive; Pyk2 oligo antag: inactive; Mac1 fbg enh: inactive

Results for COc1ccccc1NC(=O)c1nn(-c2ccc(Cl)cc2)ccc1=O ?
CD11b adhes inh: inactive; hDAT+cocaine: inactive; FAK inh: 25; Pyk2 oligo antag: inactive; Mac1 fbg enh: inactive; FAK inh conf: inactive

What do the screens show for `COC(=O)CSc1nc(C(C)C)nc2ccccc12`?
CD11b adhes inh: inactive; hDAT+cocaine: inactive; FAK inh: 40; Pyk2 oligo antag: inactive; D1 mod: inactive; Mac1 fbg enh: inactive; FAK inh conf: 23

What do the screens show for `CCOC(=O)c1cnn(-c2ncnc3sc4c(c23)CCC4)c1N`?
CD11b adhes inh: inactive; hDAT+cocaine: inactive; FAK inh: 25.6; Pyk2 oligo antag: inactive; D1 mod: inactive; Mac1 fbg enh: inactive; FAK inh conf: inactive

How did O=C(N[C@@H](Cc1ccccc1)C(=O)OCc1ccccc1)c1nc[nH]c1C(=O)N1CCN(c2ccccc2)CC1 do in these assays?
hDAT+cocaine: inactive

How did CCOC(=O)c1c(C)oc2c1c(C=NCC1CCCO1)c(O)c1ccccc12 (configuration not stated) do in these assays?
hDAT+cocaine: inactive; FAK inh: inactive; Pyk2 oligo antag: inactive; D1 mod: inactive

What do the screens show for `C=CCSc1nnc2c(n1)OC=Nc1ccccc1-2`?
CD11b adhes inh: inactive; hDAT+cocaine: inactive; FAK inh: inactive; Pyk2 oligo antag: inactive; D1 mod: inactive; Mac1 fbg enh: inactive

How did CCCCNC(=O)CC1SC(=NCC)N(CC)C1=O (configuration not stated) do in these assays?
CD11b adhes inh: inactive; hDAT+cocaine: inactive; FAK inh: inactive; Pyk2 oligo antag: inactive; Mac1 fbg enh: inactive

What do the screens show for `CCOC(=O)Cc1csc(NS(=O)(=O)c2ccc(Cl)cc2)n1`?
Pyk2 oligo antag: inactive

What do the screens show for `O=C(Cn1c(=O)n(Cc2ccco2)c(=O)c2c3c(sc21)CCCCC3)c1ccccc1`?
hDAT+cocaine: inactive; FAK inh: 30.4; Pyk2 oligo antag: inactive; FAK inh conf: inactive
